Test results taken from PubChem BioAssay.
A number with no mark means an inactive call. Activity calls are given as the source filed them.

assay: growth effects on S. cerevisiae YJM789 – YJM789 clinical isolate, OD600, 24 h, basal, primary screen (AID 1089); conditions: higher = more signal, called active from +8 up or from −8 down;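 further: growth of clinical yeast isolate S. cerevisiae YJM 789 seeded 1000 cells per well; test concentration not given here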

Question: Which z-score does the source give for `COCC(=C=CC[C@@H](O)c1ccccc1OCCO)C[C@@H](O)c1ccccn1` here?
Answer: -0.108

Question: With `COc1ccc([Si](C)(C)[C@H]2[C@H](CCO)O[C@@]3(C(=O)N(Cc4cccc(N5CCOC5=O)c4)c4ccccc43)[C@@H]2C)cc1` as the compound, how does the z-score read?
Answer: 2.81

Question: For `COC(=O)C(CC#Cc1ccc2c(c1)[C@]1(C(=O)N2)[C@H](C(=O)N2CCc3cc(OC)c(OC)cc3C2)[C@H]2C(=O)O[C@H](c3ccccc3)[C@H](c3ccccc3)N2[C@@H]1c1ccc(O)cc1)C(=O)OC`, which z-score is on record?
Answer: 2.78

Question: With `COc1ccc([Si](C)(C)[C@H]2[C@H](CCn3cc(CCO)nn3)O[C@@]3(C(=O)N(Cc4cccc(N5C(=O)c6cccc7cccc5c67)c4)c4ccccc43)[C@@H]2C)cc1` as the compound, how does the z-score read?
Answer: 0.502

Question: With `C[C@H]1ON(c2ccccc2)[C@@H](c2ccccc2)[C@@H]1C(=O)N1C(=O)OC[C@@H]1c1ccccc1` as the compound, how does the z-score read?
Answer: 0.386

Question: With `COc1ccc(C#Cc2ccc3c(c2)[C@]2(C(=O)N3)[C@H](C(=O)O)[C@H]3C(=O)O[C@H](c4ccccc4)[C@H](c4ccccc4)N3[C@@H]2c2ccc(OCCO)cc2)cc1` as the compound, how does the z-score read?
Answer: 2.76

Question: Which z-score does the source give for `C=CCC(OC(C)=O)[C@@H]1[C@@H](N(Cc2ccc(-c3ccccc3)cc2)C(=O)Cc2ccc(OC)cc2)c2cc(OCCCO)ccc2N1C(=O)c1ccc(-c2ccccc2)cc1` (stereo not given in full) here?
Answer: -0.445

Question: For `Cc1ccc(S[C@]2(C(=O)NCC(C)C)CC(=O)N(C3CCCCC3)[C@@H]2c2ccc(CO)cc2I)cc1`, which z-score is on record?
Answer: -0.525

Question: Which z-score does the source give for `COC(=O)C(CC#Cc1ccc2c(c1)[C@]1(C(=O)N2)[C@H](c2ccc(OCCO)cc2)N2[C@H](c3ccccc3)[C@H](c3ccccc3)OC(=O)[C@H]2[C@@H]1C(=O)O)C(=O)OC` here?
Answer: 2.49

Question: Which z-score does the source give for `[N-]=[N+]=NCc1ccccc1C[C@@]1(C(=O)NCCN2CCOCC2)N=C(c2ccc(OCCCO)cc2)O[C@@H]1c1ccccc1CN=[N+]=[N-]` here?
Answer: -0.0759

Question: With `C[C@]12C(=O)N(CCCO)[C@@H]3C(=O)N(c4ccc(Cl)cc4)CC=CC31O[C@@H]1/C=C\CCCOC(=O)C12` (stereo not given in full) as the compound, how does the z-score read?
Answer: -1.65

Question: With `CCCCC(O)C1C=CC2C(=O)N(Cc3ccccc3)C(=O)C2N1n1cnnc1` (stereo not given) as the compound, how does the z-score read?
Answer: -0.28

Question: With `Cc1ccccc1C(O)C1C=CC2C(=O)N(C)C(=O)C2N1Nc1ccc([N+](=O)[O-])cc1[N+](=O)[O-]` (stereo not given) as the compound, how does the z-score read?
Answer: 0.426

Question: For `COCCOC(=O)N1C(=O)[C@@]2(c3cc(C#Cc4ccc(OC)cc4)ccc31)[C@H](C(=O)N1CCc3cc(OC)c(OC)cc3C1)[C@H]1C(=O)O[C@H](c3ccccc3)[C@H](c3ccccc3)N1[C@@H]2c1ccc(OCCO)cc1`, which z-score is on record?
Answer: 2.2

Question: With `O=c1c2ccc(Br)cc2nc(-c2ccccc2)n1Cc1cccc(O)c1` as the compound, how does the z-score read?
Answer: -1.52

Question: Which z-score does the source give for `Cc1ccc(S[C@]2(C(=O)NCCN3CCOCC3)CC(=O)N(C3Cc4ccccc4C3)[C@@H]2c2ccc(CO)cc2)cc1` here?
Answer: -0.432

Question: For `C=CC[C@@]1(C(=O)NCCN2CCOCC2)N=C(c2ccc(OCCCO)cc2)O[C@@H]1c1ccccc1`, which z-score is on record?
Answer: 0.305

Question: For `C[C@H]1NC(=O)C([C@@H](C)OCc2ccccc2)NC(=O)[C@@]23C(=O)N[C@@H](Cc4ccccc4)C2[C@H](C)[C@@]2(C)O[C@H]2C3/C=C/CC/C=C/CNC1=O` (stereo not given in full), which z-score is on record?
Answer: 0.607

Question: With `C/C=C/[C@@H](CCn1cc([C@H](O)c2ccccc2)nn1)[Si](C)(C)c1ccc(OC)cc1` as the compound, how does the z-score read?
Answer: -2.41

Question: Which z-score does the source give for `CCCC=C(CCC)[C@@H](NC(=O)Cc1ccccc1)c1ccc(C(=O)OC)cc1` here?
Answer: 0.761

Question: With `C=C(COC)/C(=C/C[C@@H](OC(=O)c1ccncc1)c1cccc(OCCO)c1)c1cc(C(=O)OC)ccc1OC` as the compound, how does the z-score read?
Answer: -25.3 (active)

Question: With `COc1cc(NN2C(C(O)c3ccc(I)cc3)C=CC3C(=O)N(C)C(=O)C32)cc(OC)c1OC` (stereo not given) as the compound, how does the z-score read?
Answer: 0.896

Question: With `COCCCNC(=O)[C@@]1(Cc2ccccc2CN=[N+]=[N-])N=C(c2ccc(OCCCO)cc2)O[C@H]1c1ccccc1N=[N+]=[N-]` as the compound, how does the z-score read?
Answer: -0.299

Question: Which z-score does the source give for `O=C(CS)NCCCCCNC(=O)[C@@H]1C[C@@H]2C(=O)N3CCC[C@H]3C(=O)N2[C@@H]1c1ccc(O)cc1` here?
Answer: -0.0524

Question: For `Cc1cc(C)c(C(O)C2C=CC3C(=O)N(c4ccccc4)C(=O)C3N2Nc2ccc([N+](=O)[O-])cc2)c(C)c1` (stereo not given), which z-score is on record?
Answer: -0.695

Question: Which z-score does the source give for `C=C[C@H](C)[C@H](OC(=O)Nc1ccc(SC)cc1)c1ccc(O)c2ccccc12` here?
Answer: -21.7 (active)

Question: With `COC(=O)C(CC#Cc1ccc2c(c1)[C@]1(C(=O)N2)[C@H](C(=O)N2CCc3cc(OC)c(OC)cc3C2)[C@H]2C(=O)O[C@H](c3ccccc3)[C@H](c3ccccc3)N2[C@@H]1c1ccc(OCCO)cc1)C(=O)OC` as the compound, how does the z-score read?
Answer: 3.22

Question: Which z-score does the source give for `COC(=O)[C@@]1(Cc2ccc(OC)cc2)[C@H]2c3cc(C(=O)N4CCCC4)n(CCc4ccc(O)c(OC)c4)c3C[C@H]2CN1C(=O)c1ccccc1` here?
Answer: 0.525

Question: Which z-score does the source give for `O=C1N(CCS(=O)(=O)c2ccccc2)Cc2ccccc2C[C@@]12COC(c1ccc(OCCCO)cc1)=N2` here?
Answer: 0.978

Question: Which z-score does the source give for `CC(C)C[C@H]1NC(=O)[C@H](C)NC(=O)[C@@]23C(=O)N[C@@H](Cc4ccccc4)C2[C@H](C)[C@@]2(C)O[C@H]2C3/C=C/C/C=C\CNC1=O` (stereo not given in full) here?
Answer: -1.14

Question: Which z-score does the source give for `COc1ccc([Si](C)(C)[C@H]2[C@H](CC(=O)N3CCC[C@H]3CO)O[C@@]3(C(=O)N(Cc4ccc(N5C(=O)c6cccc7cccc5c67)cc4)c4ccccc43)[C@@H]2C)cc1` here?
Answer: -0.631

Question: Which z-score does the source give for `COc1cccc(C)c1NC(=O)O[C@H]1[C@H](OC(=O)Nc2ccccc2)[C@H](OC(=O)Nc2ccccc2)[C@@H](OC)O[C@@H]1CO` here?
Answer: 0.547

Question: For `C=CCC(OC(C)=O)[C@@H]1[C@@H](N(Cc2ccc(-c3ccccc3)cc2)C(=O)c2cccc3ccccc23)c2cc(OCCCO)ccc2N1C(=O)c1ccc2ccccc2n1` (stereo not given in full), which z-score is on record?
Answer: -0.288

Question: With `O=C1O[C@H](c2ccccc2)[C@H](c2ccccc2)N2[C@H]1[C@@H](C(=O)N1CCN(c3ncccn3)CC1)[C@]1(C(=O)Nc3ccc(C#CCCO)cc31)[C@H]2c1ccc(OCCO)cc1` as the compound, how does the z-score read?
Answer: 0.987

Question: Which z-score does the source give for `COC(=O)[C@@]1(Cc2ccccc2N=[N+]=[N-])N=C(c2ccc(OCCCO)cc2)O[C@H]1c1ccccc1` here?
Answer: -0.0982
